Only a selection was taken, and hits are over-represented in it overall.
HT1080 IDH1KD tx: HT-1080 IDH1 knockdown cell toxicity (counter line); HT-1080 IDH1 knockdown viability, ATP luminescence, 48 h; Potency, µM (doses to about 46.1 µM), usual class: cytotoxic; 360,000 compounds, 2% hits
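Viability of IDH1-knockdown HT-1080 fibrosarcoma cells was assessed by CellTiter-Glo after 48 h at 37 °C with titrated compound; concentration-effect curves were classified by fit quality and response size.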
IL-1B inflam inh: inflammasome signaling inhibition, IL-1 beta readout | THP-1 LPS/ATP IL-1B secretion, AlphaLISA, 16 h; active compounds read low | activity change, % at 57.5 µM | 360,000 compounds, 4.7% hits; in the data active = activity change below about -50%; inconclusive = mostly about -30% to -49%
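THP-1 cells pretreated 1 hr with compounds (up to 57.5 uM final), then stimulated with LPS (250 ng/mL final) plus ATP (1.25 mM final); secreted IL-1B measured by AlphaLISA after 16 hr, decreased signal indicating inhibition.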
HT1080NT lethal: kills 2HG-producing HT-1080-NT fibrosarcoma cells. HT-1080-NT fibrosarcoma viability, CellTiter-Glo ATP luminescence, 48 h. Potency, µM (highest dose often 46.1 µM), usual class: cytotoxic. 360,000 compounds, 1.6% hits. AID 686970;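 note: NT is the 2HG producing partner of a matched IDH1 knockdown line; nearly all actives have a fitted effect of over 55% in size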
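Luminescent CellTiter-Glo readout after 48 hours of compound exposure at 37 degrees C defined viability of HT-1080-NT cells. Activity was normalized to DMSO wells and cell-free media wells; concentration-response curves were fitted and assigned curve classes.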
12-LOX inh: ALOX12 (human) lipoxygenase inhibition | purified 12hLO, xylenol orange hydroperoxide absorbance | Potency, µM (top dose mostly 108 µM), most hits filed as inhibitors | 580,000 compounds, 1.1% hits | AID 1671190
Target sequence (P18054 whole entry, looked up): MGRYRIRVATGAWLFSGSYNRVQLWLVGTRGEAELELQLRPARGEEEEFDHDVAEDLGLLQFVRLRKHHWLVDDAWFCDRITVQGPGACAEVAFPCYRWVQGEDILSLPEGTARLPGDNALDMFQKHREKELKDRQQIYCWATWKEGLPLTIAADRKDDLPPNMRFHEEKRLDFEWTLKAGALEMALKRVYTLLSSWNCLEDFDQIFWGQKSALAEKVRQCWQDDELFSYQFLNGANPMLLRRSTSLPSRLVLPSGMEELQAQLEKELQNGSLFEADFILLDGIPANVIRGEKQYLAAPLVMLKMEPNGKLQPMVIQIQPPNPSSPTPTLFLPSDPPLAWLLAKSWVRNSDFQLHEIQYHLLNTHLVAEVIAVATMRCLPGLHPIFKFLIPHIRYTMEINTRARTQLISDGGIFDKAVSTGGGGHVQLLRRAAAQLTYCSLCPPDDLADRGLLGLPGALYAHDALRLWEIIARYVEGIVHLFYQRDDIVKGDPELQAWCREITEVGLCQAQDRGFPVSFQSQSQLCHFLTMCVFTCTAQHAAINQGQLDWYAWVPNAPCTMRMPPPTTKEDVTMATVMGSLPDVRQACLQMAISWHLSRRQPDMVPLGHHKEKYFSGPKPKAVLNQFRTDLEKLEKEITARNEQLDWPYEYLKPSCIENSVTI
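Purified human 12hLO (150 nM final) in 25 mM Hepes, 0.01% Triton X-100, pH 7.0 was preincubated 15 min at room temperature with compound. Then 40 uM arachidonic acid was added, 30 min. Hydroperoxide was read by Fe-XO absorbance ratio 573/405 nm.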
TDP1 cell CPT: DT40-hTDP1 cell growth loss with CPT | chicken DT40 Tdp1-/-;hTDP1 cells + 20 nM CPT, ATP luminescence, 48 h | Potency, µM (series often up to 46.2 µM), actives largely listed as inhibitors | 420,000 compounds, 12% hits | AID 686979; note: nearly all actives have a fitted effect of over 55% in size
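Cell growth measured by CellTiter-Glo luminescence after a minimum 48 h, 37 C compound exposure with 20 nM CPT in Tdp1-knockout DT40 cells stably expressing hTDP1, seeded 400/well; qHTS titration format.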
DT40 TDP1 no CPT: qHTS for Inhibitors of human tyrosyl-DNA phosphodiesterase 1 (TDP1): qHTS in cells in absence of CPT. DT40 Tdp1-/- hTDP1 cells, no CPT, ATP luminescence, 48 h. Potency, µM (top dose mostly 46.2 µM), actives largely listed as inhibitors. 420,000 compounds, 15% hits; note: nearly all actives have a fitted effect of over 55% in size
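Growth of hTDP1-complemented DT40 Tdp1-knockout cells is measured by ATP luminescence after at least 48 hr compound exposure at 37 °C, with DMSO substituting for the 20 nM CPT used in the parallel screen.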
Numbers stand for hits; 0 = inactive; ? = inconclusive; - = no result given; [ ] = another dose, or the depositor's remark. Unless noted, calls come from the whole dose curve; as a rule, active = well fitted curve in the direction sought with a large enough effect; inconclusive = small, poorly fitted or top-dose-only effect, or another doubt; inactive = no such curve, though single readings can be large; an effect the other way counts as inactive or inconclusive.

SMILES	HT1080 IDH1KD tx	IL-1B inflam inh	HT1080NT lethal	12-LOX inh	TDP1 cell CPT	DT40 TDP1 no CPT
O=C1CCCC2=C1C(c1ccc(O)c(Cl)c1)C1=C(CCCC1=O)O2	-	-	-	0	-	-
O=C(CCNC(=O)N1CC(=O)Nc2ccccc21)NCc1cccc(Cl)c1	0	0	0	0	0	?
CCCC(=O)N(CCN(Cc1ccccc1)C(=O)CCC)Cc1ccccc1	0	0	0	0	?	23µM
CN1CCOc2c(C(=O)NCCN3CCNC3=O)cc(-c3cccnc3)cc21	-	-	-	0	-	-
CCOc1ccc2c(c1)C(=O)C(=O)N2CC1COc2ccccc2O1 (stereo unspecified)	0	0	0	0	1.16µM	0.82µM
O=C(c1ccc(Cl)cc1Cl)N(CCS(=O)(=O)N1CCCCC1)Cc1cccnc1	-	-	-	0.5µM	-	-
Cc1ccc(CNC(=O)c2csc(Nc3ccccc3C)n2)cc1	-	-	-	0	-	-
COC1C=CC=C(C)C(=O)NC2=CC(=O)C(N)=C(CC(C)CC(OC)C(O)C(C)C=C(C)C1OC(N)=O)C2=O (stereo unspecified)	0.041µM	-92	?	0	0.16µM	0.18µM
CCn1c(=O)cc(SCC(=O)N2CCC(C)CC2)c2ccccc21	0	-61.9	0	0	?	?
Cc1ccc(S(=O)(=O)N(C)C[C@H]2OCCCC[C@H](C)Oc3ccc(NC(=O)Nc4cccc5ccccc45)cc3C(=O)N([C@@H](C)CO)C[C@H]2C)cc1	0	0	0	0	0	?
Cc1cccc(Nc2nc(C)nc3c2oc2ccccc23)c1	0	0	0	?	16µM	?
c1ccc2c(N3CCOCC3)nc(N3CCOCC3)nc2c1	0	0	0	?	?	?
Cc1cc(C)cc(N2CCn3c2nc2c3c(=O)n(CCCc3ccccc3)c(=O)n2C)c1	-	-	-	0	0	0
COc1ccc(C(=O)Nc2ccc3nc4c(c(Nc5ccccc5OC)c3c2)CCCC4)c(OC)c1	-	-	-	0	3.7µM	3.3µM
OC1(C2(O)CC(c3ccccc3)ON2)CCCCC1 (stereo unspecified)	0	-68.8	0	0	?	18.4µM
CCOC(=O)c1cccc(NC(=O)CCc2nc(-c3ccc(C)cc3)no2)c1	0	0	0	0	?	23.1µM
CNC(=O)[C@@H](C1CC1)N1CCC[C@H]1C(=O)NCCOC	-	-	-	0	-	-
CCOc1c(CNc2ccc(N3CCOCC3)c(C(=O)O)c2)cccc1OC	-	-	-	0	-	-
O=C(c1ccc(F)cc1F)N1C[C@@H](CO)[C@H](c2nc(C3CC3)no2)C1	-	-	-	0	-	-
CC(C)COc1ccc(-c2nnc(-c3ccco3)o2)cc1	0	0	0	0	0	0
COc1ccc(Cl)cc1NC(=O)CSc1ccc(-c2sc(C)nc2C)nn1	-	-	-	0	13µM	10µM
Cc1c(Cl)cccc1NC(c1ccc(F)cc1)c1nnc(-c2ccccc2)o1 (stereo unspecified)	-	-	-	0	?	23.1µM
O=C(Nc1ccc(F)c(F)c1)c1ccc(Cn2ccn3nc4c(c3c2=O)CCCC4)cc1	-	-	-	0	-	-
CCOC(=O)c1c(S(=O)(=O)N2CCC(C(=O)NCc3cccc(OC)c3)CC2)c(C)n(C)c1C	-	-	-	0	0	0
CCN(CC)S(=O)(=O)c1cccc(C(=O)OCC(=O)C23CC4CC(CC(C4)C2)C3)c1	0	0	0	0	?	23.1µM
SMILES	HT1080 IDH1KD tx	IL-1B inflam inh	HT1080NT lethal	12-LOX inh	TDP1 cell CPT	DT40 TDP1 no CPT
CCOC(=O)c1c(CSc2ccccc2)oc2ccc(O)cc12	0	0	0	?	?	20.6µM
O=C(NCCN1CCCC1)C1CCN(C(=O)N2CC3CC(C2)[C@H]2CCCC(=O)N2C3)CC1 (stereo partly specified)	-	-	-	0	-	-
CCCCC(=O)N1CCN(c2nc(-c3ccc(F)cc3)cs2)CC1	0	0	0	0	?	?
CC(C)(C)C1CCC(=O)N(CCC#N)CC1 (stereo unspecified)	0	0	0	0	0	0
Cc1ccc(NS(=O)(=O)c2cccc(C(=O)NCC(c3cccs3)N(C)C)c2)cc1 (stereo unspecified)	?	0	?	?	16.4µM	?
COCCCNC(=O)c1ccc(-n2c(-c3ccccc3)cc3c2CCCCC3)cc1	-	-	-	0	?	?
CCC1CCCCN1C(=O)CSc1nnc(-c2cc(OC)c(OC)c(OC)c2)o1 (stereo unspecified)	-	-	-	0	-	-
COc1ccc(CN2CCOCC2)cc1OC	0	0	0	0	0	?
Brc1ccc(OCc2ccccc2)c(CNCc2ccncc2)c1	?	-59	?	?	16µM	?
COc1ccc(C=O)cc1COc1ccc(F)cc1F	0	0	0	0	?	?
Cc1ccccc1-n1nnnc1Sc1nnnn1-c1ccccc1	15µM	-116	?	0	12µM	8.2µM
COc1ccc(CNC(=O)COc2cc3c(c4oc(=O)cc(C)c24)CCC(C)(C)O3)cc1OC	0	?	0	0	21µM	23µM
Cc1ccccc1Nc1nn2c(=O)c3ccc(C(=O)NCC(C)c4ccccc4)cc3nc2s1 (stereo unspecified)	-	-	-	0	14.6µM	14.6µM
CC(C)c1ccc(OCC(=O)N(Cc2ccccc2)c2ccccn2)cc1	0	0	0	0	23µM	16µM
CCOC(=O)C1=C(C)N(c2ccc(C)cc2)C(=O)/C1=C\c1ccc(O)c(OC)c1	0	0	0	?	15µM	21µM
CCOc1ccc2oc(C(=O)Nc3ccc4c(c3)OCO4)c(C)c2c1	0	-50	0	0	0	?
COc1ccc(C(C(=O)NC(C)(C)C)n2c(COc3ccc(C)cc3)nc3ccccc32)cc1 (stereo unspecified)	?	0	?	0	18µM	?
Cc1cc(/C=N/NC(=O)c2ccoc2C)cc(C)c1O	0	0	0	0	0	0
Cn1c(=O)n(CC(=O)N2CCCC2)c(=O)c2cc(S(=O)(=O)Nc3cccc(Cl)c3)ccc21	-	-	-	0	-	-
O=c1c(-c2cc3ccccc3[nH]2)nc2ccccc2n1C(CCc1ccccc1)c1nc2ccccc2[nH]1 (stereo unspecified)	?	0	?	0	?	18.4µM
Clc1ccc(-c2cn[nH]c2)cc1	-	-	-	0	-	-
CC(C)NCc1c(O)c(Br)cc2oc3c(c12)CCCC3	0	0	0	?	0	0
COc1ccccc1Nc1c2c(nc3ccc(N)cc13)CCCC2	0	0	0	0	16µM	21µM
Cc1ccccc1OCC(=O)Nc1nc(-c2ccncc2)cs1	0	0	0	0	20.6µM	14.6µM
Cc1cccc(N2CCN(c3ccc(C(=O)O)cc3NC(=O)c3cccc(Cl)c3)CC2C)c1 (stereo unspecified)	-	-	-	44.7µM	?	?

Assay outcomes as filed in PubChem.
